Source: the supplement of paper PMC13380429

System: Vero E6 infected with SARS-CoV-2
Assay: inhibition of SARS-CoV-2 cytopathic effect; higher = more antiviral protection, active = above 15
Settings: 48 h

Measured: inhibition of SARS-CoV-2 cytopathic effect

CC[C@@H](C)CNCC(=O)N1CCc2sccc2[C@@H]1COc1cccc(C)c1
inactive: 1 nM 2.77% | 8.33 nM 3.61% | 100 nM 2.09% | 833.33 nM 1.08% | 10000 nM -6.12%

Oc1c(Cl)cc(Cl)c2cccnc12 [chloroxine]
inactive: 1 nM 2.69% | 8.33 nM 2.44% | 100 nM 1.43% | 833.33 nM -0.59% | 10000 nM -0.15%

C[C@@H]1NC(C)(C)CO[C@@]1(O)c1cccc(Cl)c1 [radafaxine]
inactive: 1 nM -2.6% | 8.33 nM 3.35% | 100 nM 6.44% | 833.33 nM 7.12% | 10000 nM -0.21%

O=C(NCC1CCOCC1)c1cnc(Nc2ccc(Cl)cc2Cl)nc1C(F)(F)F
inactive: 1 nM -0.74% | 8.33 nM 0.36% | 100 nM 0.86% | 833.33 nM 1.5% | 10000 nM 3.56%

CCCCNc1c(C(=O)OCC)c(C)nc2c1cnn2CC [tracazolate]
inactive: 1 nM -0.41% | 8.33 nM 1.49% | 100 nM -0.22% | 833.33 nM -2.81% | 10000 nM -1.99%

Cc1csc(-c2nnc(Nc3ccc(Oc4ncccc4-c4ccnc(N)n4)cc3)c3ccccc23)c1
inactive: 1 nM -1.03% | 8.33 nM -3.23% | 100 nM -5.41% | 833.33 nM -4.07% | 10000 nM -4.59%

COc1cc(C[C@@H]2NCCc3cc(O)c(O)cc32)cc(OC)c1OC [trimethoquinol]
inactive: 1 nM 0.9% | 8.33 nM 0.73% | 100 nM 1.88% | 833.33 nM 0.62% | 10000 nM -5.45%

FC(F)(F)c1cccc(C2=CCN(CCc3ccc4ccccc4c3)CC2)c1 [xaliproden]
inactive: 1 nM -0.86% | 8.33 nM -1.4% | 100 nM 1.4% | 833.33 nM 0.49% | 10000 nM 0.49%

CN(C)[C@@H]1C(O)=C(C(N)=O)C(=O)[C@@]2(O)C(O)=C3C(=O)c4c(O)ccc(Cl)c4[C@@H](O)[C@H]3C[C@@H]12 [demeclocycline]
inactive: 1 nM 1.68% | 8.33 nM 1.08% | 100 nM 0.96% | 833.33 nM 1.19% | 10000 nM 2.34%

CC(=O)Nc1ccc(C(=O)NC(C)(C)C)cc1
inactive: 1 nM -4.86% | 8.33 nM -3.67% | 100 nM -1.32% | 833.33 nM -3.41% | 10000 nM -0.2%

O=C(O)CCCCC(=O)O [adipic-acid]
inactive: 1 nM -3.52% | 8.33 nM -3% | 100 nM -0.01% | 833.33 nM -2.5% | 10000 nM -1.83%

O/N=C/c1ccc(-c2ccc(O)c(F)c2)c(Cl)c1O
inactive: 1 nM -3.41% | 8.33 nM -2.33% | 100 nM -2.06% | 833.33 nM -0.62% | 10000 nM -12.8%

Oc1ccc(OC2CCCCO2)cc1 (stereo not given) [deoxyarbutin]
inactive: 1 nM -1.9% | 8.33 nM -1.93% | 100 nM -0.6% | 833.33 nM 0.9% | 10000 nM -0.71%

NS(=O)(=O)c1cc(C(=O)O)c(NCc2ccco2)cc1Cl [furosemide]
inactive: 1 nM -1.05% | 8.33 nM 1.27% | 100 nM -1.4% | 833.33 nM 0.41% | 10000 nM 2.18%

COc1ccc(C(=O)Nc2sc3c(c2C(N)=O)CCCC3)cc1OC
inactive: 1 nM -0.36% | 8.33 nM -0.47% | 100 nM -3.78% | 833.33 nM -0.85% | 10000 nM 0.05%

CN1[C@@H]2CC[C@H]1C[C@@H](OC(=O)[C@H](CO)c1ccccc1)C2 [hyoscyamine]
inactive: 1 nM 1.06% | 8.33 nM -0.12% | 100 nM 0.93% | 833.33 nM -0.12% | 10000 nM -0.51%

O=C1Nc2ccc(I)cc2C1=Cc1cc(Br)c(O)c(Br)c1
inactive: 1 nM 2.36% | 8.33 nM 0.05% | 100 nM 1.54% | 833.33 nM 2.76% | 10000 nM 8.55%

C[C@]12CCC(=O)C=C1C=C[C@@H]1[C@@H]2CC[C@@]2(C)[C@H]1CC[C@@]2(O)CCC(=O)O [potassium-canrenoate]
inactive: 1 nM -4.66% | 8.33 nM -2.95% | 100 nM 2.67% | 833.33 nM 3.81% | 10000 nM 0.36%

CC(C)[C@]12O[C@H]1[C@@H]1O[C@]13[C@]1(O[C@H]1C[C@H]1C4=C(CC[C@@]13C)C(=O)OC4)[C@@H]2O [triptolide]
inactive: 1 nM -1.16% | 8.33 nM -2.32% | 100 nM -12.1% | 833.33 nM -9.06% | 10000 nM -8.11%
